Activity calls are given as the source filed them. Rule for the calls: active = hit-call score of the fitted dose curve at least 0.9, where 1 is the maximum; inactive = score below 0.9.
Experiments:
[1] = read-out: Interleukin-1 alpha (IL1a), IL1A (gene 3552); experiment: BSK_KF3CT_IL1a: BioMAP Diversity Plus: KF3CT Assay for Interleukin-1 alpha (IL1a) Biomarker Activity (AID 2283070); conditions: primary human keratinocytes with fibroblasts; actives raise or lower the signal
In short: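 Human keratinocyte plus foreskin fibroblast primary co-culture, sampled 24 h after chemical dosing. IL-1a measured by ELISA; responses fitted bidirectionally against DMSO baseline (negative control), so gain or loss of signal both count.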

[2] = read-out: Transforming growth factor beta 1 (TGFb1), TGFB1 (gene 7040); experiment: BSK_KF3CT_TGFb1: BioMAP Diversity Plus: KF3CT Assay for Transforming growth factor beta 1 (TGFb1) Biomarker Activity (AID 2283072); conditions: primary human keratinocytes with fibroblasts; actives raise or lower the signal
In short: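 Primary human skin cells (keratinocytes, foreskin fibroblasts) were co-cultured, exposed to test chemical and sampled at 24 h. TGF-b1 levels were measured by ELISA and fitted bidirectionally relative to DMSO.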

[3] = read-out: C-C motif chemokine 2 (Homo sapiens) (UniProt P13500); experiment: BSK_KF3CT_MCP1: BioMAP Diversity Plus: KF3CT Assay for Monocyte Chemoattractant Protein 1 (MCP1/CCL2) Biomarker Activity (AID 2283073); conditions: primary human keratinocytes with fibroblasts; actives raise or lower the signal
In short: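 ELISA read-out of MCP-1, 24 h post-dose, in primary human skin keratinocytes co-cultured with fibroblasts. Parallel SRB staining monitors cytotoxicity; changes fitted both directions relative to DMSO.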

[4] = read-out: Matrix Metallopeptidase 9 (MMP9), MMP9 (gene 4318); experiment: BSK_KF3CT_MMP9: BioMAP Diversity Plus: KF3CT Assay for Matrix Metallopeptidase 9 (MMP9) Biomarker Activity (AID 2283074); conditions: primary human keratinocytes with fibroblasts; actives raise or lower the signal;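 for AC50: MMP9 protein level quantified by ELISA in the co-culture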
In short: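 Keratinocyte plus foreskin fibroblast human primary skin co-culture was dosed with chemical and MMP-9 was quantified by ELISA 24 h later. Bidirectional curve fitting used DMSO as negative control and activity baseline.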

[5] = read-out: urokinase plasminogen activator (uPA), PLAU (gene 5328); experiment: BSK_KF3CT_uPA: BioMAP Diversity Plus: KF3CT Assay for urokinase plasminogen activator (uPA) Biomarker Activity (AID 2283075); conditions: primary human keratinocytes with fibroblasts; actives raise or lower the signal
In short: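 Human keratinocyte plus foreskin fibroblast primary co-culture exposed to chemical for 24 h. uPA levels were quantified by ELISA, and activity was fitted bidirectionally against a DMSO negative-control baseline.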

[6] = read-out: CD40, CD40 (gene 958); experiment: BSK_LPS_CD40: BioMAP Diversity Plus: LPS Assay for CD40 Biomarker Activity (AID 2283076); conditions: primary human HUVEC with PBMC; actives raise or lower the signal
In short: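 In the LPS system of human endothelial cells with peripheral blood mononuclear cells, CD40 levels were read by ELISA 24 h post-treatment. Signal changes in either direction were fitted against the DMSO baseline, with parallel SRB protein staining.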

[7] = read-out: Interleukin-8 (IL8), CXCL8 (gene 3576); experiment: BSK_LPS_IL8: BioMAP Diversity Plus: LPS Assay for Interleukin-8 (IL8) Biomarker Activity (AID 2283078); conditions: primary human HUVEC with PBMC; actives raise or lower the signal
In short: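 ELISA read-out of IL-8 after 24 h chemical treatment of LPS-activated endothelial/PBMC human primary co-cultures. Changes either up or down relative to DMSO; overt cytotoxicity checked by sulforhodamine B staining in parallel wells.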

[8] = BSK_LPS_SRB: Viability Assessment in the BioMAP Diversity Plus: LPS Assay (AID 2283079); conditions: primary human HUVEC with PBMC;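 note: total protein by sulforhodamine B absorbance as a cytotoxicity measure; measured one day after compound addition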
In short: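 SRB viability endpoint: cells fixed with 10% TCA, stained with 0.1% SRB, read at 560 nm, 24 h post-dose. HUVEC/PBMC co-culture; signal change in either direction scored relative to DMSO.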

[9] = read-out: Interleukin-1 alpha (IL1a), IL1A (gene 3552); experiment: BSK_LPS_IL1a: BioMAP Diversity Plus: LPS Assay for Interleukin-1 alpha (IL1a) Biomarker Activity (AID 2283080); conditions: primary human HUVEC with PBMC; actives raise or lower the signal
In short: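 Readout is IL-1a level by ELISA, 24 h post-dose, fitted as gain or loss relative to DMSO. System: LPS-activated human primary co-culture of vascular endothelium and peripheral blood mononuclear cells, with parallel SRB total-protein cytotoxicity.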

[10] = read-out: Monocyte Chemoattractant Protein-1 (MCP1), CCL2 (gene 6347); experiment: BSK_LPS_MCP1: BioMAP Diversity Plus: LPS Assay for Monocyte Chemoattractant Protein-1 (MCP1) Biomarker Activity (AID 2283081); conditions: primary human HUVEC with PBMC; actives raise or lower the signal
In short: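 Secreted MCP-1 read by ELISA at 24 h post-dosing in an LPS-activated co-culture of endothelial cells with peripheral blood mononuclear cells. Fits run in both directions, DMSO as baseline; parallel SRB staining tracks overt cytotoxicity.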

[11] = BSK_LPS_PGE2: BioMAP Diversity Plus: LPS Assay for Prostaglandin E2 (PGE2) Biomarker Activity (AID 2283082); conditions: primary human HUVEC with PBMC; actives raise or lower the signal
In short: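 LPS-activated HUVEC/PBMC co-culture; cmpd dosed, 24 h; PGE2 by ELISA; bidirectional fit vs DMSO; SRB (0.1%, TCA-fixed, 560 nm) in parallel plates for overt cytotox.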

[12] = read-out: Macrophage colony-stimulating factor (MCSF), CSF1 (gene 1435); experiment: BSK_LPS_MCSF: BioMAP Diversity Plus: LPS Assay for Macrophage colony-stimulating factor (MCSF) Biomarker Activity (AID 2283083); conditions: primary human HUVEC with PBMC; actives raise or lower the signal
In short: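 Bidirectional fitting against DMSO was applied to M-CSF levels read by ELISA at 24 h post-dose. The system pairs human umbilical vein endothelium with peripheral blood mononuclear cells; parallel SRB staining tracked cytotoxicity.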

[13] = read-out: Tissue Factor, F3 (gene 2152); experiment: BSK_LPS_TissueFactor: BioMAP Diversity Plus: LPS Assay for Tissue Factor Biomarker Activity (AID 2283084); conditions: primary human HUVEC with PBMC; actives raise or lower the signal
In short: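 Compound was added to an endothelial cell/PBMC co-culture, and after 24 h tissue factor (CD142) was read by ELISA. Gain or loss of signal was fitted against a DMSO baseline, and parallel SRB staining (560 nm) tracked overt cytotoxicity.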

[14] = read-out: Tumor necrosis factor (Homo sapiens) (UniProt P01375); experiment: BSK_LPS_TNFa: BioMAP Diversity Plus: LPS Assay for Tumour Necrosis Factor alpha (TNFa) Biomarker Activity (AID 2283085); conditions: primary human HUVEC with PBMC; actives raise or lower the signal
In short: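 Read-out is ELISA of TNFa in primary human endothelial cell–PBMC co-cultures at 24 h after compound. Activity in either direction was fitted against DMSO.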

[15] = read-out: CD40, CD40 (gene 958); experiment: BSK_SAg_CD40: BioMAP Diversity Plus: SAg Assay for CD40 Biomarker Activity (AID 2283088); conditions: primary human HUVEC with PBMC; actives raise or lower the signal
In short: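 CD40 is measured by fluorescence ELISA in an endothelial/PBMC primary human co-culture at 24 h post-dose. Fitting is bidirectional, DMSO baseline. Parallel SRB staining (560 nm) flags cytotoxicity.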

[16] = read-out: CD69, CD69 (gene 969); experiment: BSK_SAg_CD69: BioMAP Diversity Plus: SAg Assay for CD69 Biomarker Activity (AID 2283089); conditions: primary human HUVEC with PBMC; actives raise or lower the signal;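 for AC50: cell surface CD69 protein quantified by ELISA with fluorescence detection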
In short: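 Endothelial/PBMC co-culture; chemical added; 24 h incubation; CD69 ELISA with fluorescence detection; bidirectional fit vs DMSO.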

[17] = read-out: CD38, CD38 (gene 952); experiment: BSK_SAg_CD38: BioMAP Diversity Plus: SAg Assay for CD38 Biomarker Activity (AID 2283087); conditions: primary human HUVEC with PBMC; actives raise or lower the signal
In short: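 Human HUVEC plus PBMC co-culture stimulated with superantigen; CD38 measured by ELISA 24 h after chemical dosing. Fluorescence read-out, bidirectional fit against DMSO; cytotoxicity tracked in parallel by SRB and Alamar Blue.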

Chain of Tumor necrosis factor (Homo sapiens) (P01375 whole entry, looked up): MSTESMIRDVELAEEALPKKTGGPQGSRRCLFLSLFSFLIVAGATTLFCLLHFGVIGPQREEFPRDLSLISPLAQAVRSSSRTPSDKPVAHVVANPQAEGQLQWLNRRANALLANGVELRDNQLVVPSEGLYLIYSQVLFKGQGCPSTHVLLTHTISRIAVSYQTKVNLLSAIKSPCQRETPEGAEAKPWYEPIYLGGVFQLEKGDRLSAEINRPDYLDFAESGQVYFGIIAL

## CC=C(C)C=CC=C(C)C
[1]
  AC50: 0.016 µM (active)
[2]
  outcome: inactive
[3]
  outcome: inactive
[4]
  AC50: 20 µM (active)
[5]
  AC50: 3.13 µM (active)
[6]
  AC50: 7.42 µM (active)
[7]
  outcome: inactive
[8]
  outcome: inactive
[9]
  outcome: inactive
[10]
  outcome: inactive
[11]
  outcome: inactive
[12]
  outcome: inactive
[13]
  outcome: inactive
[14]
  outcome: inactive
[15]
  AC50: 6.97 µM (active)
[16]
  AC50: 18.7 µM (active)

## CC(C)CCCCCOC(=O)CS
[1]
  outcome: inactive
[2]
  outcome: inactive
[3]
  outcome: inactive
[4]
  outcome: inactive
[5]
  outcome: inactive
[6]
  outcome: inactive
[7]
  outcome: inactive
[8]
  outcome: inactive
[9]
  outcome: inactive
[10]
  outcome: inactive
[11]
  outcome: inactive
[12]
  outcome: inactive
[13]
  outcome: inactive
[14]
  outcome: inactive
[17]
  outcome: inactive
[15]
  outcome: inactive
[16]
  outcome: inactive

## O=C(Oc1ccccc1)c1ccccc1C(=O)Oc1ccccc1
[1]
  outcome: inactive
[2]
  outcome: inactive
[3]
  outcome: inactive
[4]
  outcome: inactive
[5]
  outcome: inactive
[6]
  outcome: inactive
[7]
  outcome: inactive
[8]
  outcome: inactive
[9]
  outcome: inactive
[10]
  outcome: inactive
[11]
  outcome: inactive
[12]
  outcome: inactive
[13]
  outcome: inactive
[14]
  outcome: inactive
[17]
  AC50: 29.7 µM (active)
[16]
  AC50: 24.1 µM (active)

— PubChem BioAssay (EPA / NIEHS)
